Test results reported in PubChem BioAssay (Tox21).
Where “and” joins values, the source holds several entries; their conditions need not be identical. Identical values can stand only once. Inconclusive results are not listed. Where a call stands in place of a potency, no number is given. A structure can be active in one record and inactive in another. Calls of active or inactive are those of the source. Unless noted, calls follow the shape of the dose curve; as a rule, active = well fitted curve in the direction sought with a large enough effect in the repeat runs; inconclusive = weak or mixed curves; inactive = no such curve, though single readings can be large; an effect the other way counts as inactive or inconclusive.

How the values were obtained:
[1] = target: Progesterone receptor (Homo sapiens) (UniProt P06401); assay: qHTS assay to identify small molecule antagonists of the progesterone receptor (PR) signaling pathway (AID 1346795; active = well fitted inhibition curve with a large enough effect in the signal ratio in the repeat runs, not every such curve was filed as active; the % refers to the signal ratio; also: potency is read from the fitted curve at half-maximal effect)
Chain of Progesterone receptor (Homo sapiens) (P06401 whole entry, looked up): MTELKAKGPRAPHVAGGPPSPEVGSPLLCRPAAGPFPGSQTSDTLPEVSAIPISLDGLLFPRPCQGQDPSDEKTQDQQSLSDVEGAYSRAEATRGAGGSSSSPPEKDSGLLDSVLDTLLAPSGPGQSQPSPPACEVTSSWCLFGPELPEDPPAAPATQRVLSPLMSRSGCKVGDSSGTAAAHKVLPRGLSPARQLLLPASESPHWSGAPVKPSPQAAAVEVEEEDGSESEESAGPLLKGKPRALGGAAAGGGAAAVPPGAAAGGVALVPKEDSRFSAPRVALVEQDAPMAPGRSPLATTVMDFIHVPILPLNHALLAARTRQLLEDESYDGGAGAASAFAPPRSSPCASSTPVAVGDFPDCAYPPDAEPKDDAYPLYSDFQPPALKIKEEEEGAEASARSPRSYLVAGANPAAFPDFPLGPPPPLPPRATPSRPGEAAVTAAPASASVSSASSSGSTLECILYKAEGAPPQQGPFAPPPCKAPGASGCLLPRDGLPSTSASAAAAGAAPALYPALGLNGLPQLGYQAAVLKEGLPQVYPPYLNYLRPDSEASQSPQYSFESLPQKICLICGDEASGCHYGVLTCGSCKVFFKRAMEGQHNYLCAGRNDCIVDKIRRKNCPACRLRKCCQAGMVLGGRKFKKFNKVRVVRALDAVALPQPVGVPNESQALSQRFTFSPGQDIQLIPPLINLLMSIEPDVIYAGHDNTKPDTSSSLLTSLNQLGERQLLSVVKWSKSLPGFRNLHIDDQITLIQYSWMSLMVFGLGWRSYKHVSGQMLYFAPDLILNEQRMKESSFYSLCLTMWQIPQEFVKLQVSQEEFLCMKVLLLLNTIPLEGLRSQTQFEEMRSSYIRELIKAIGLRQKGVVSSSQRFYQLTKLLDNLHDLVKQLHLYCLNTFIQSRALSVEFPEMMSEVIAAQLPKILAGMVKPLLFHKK
How it was run: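 Read-out is fluorescence from the LiveBLAzer B/G FRET substrate, cleaved by a UAS-controlled beta-lactamase in PR-UAS-bla HEK293T cells after 16 hr exposure to compound plus 1 nM promegestone (final), followed by 2 hr at room temperature.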

[2] = qHTS assay to identify small molecule antagonists of the progesterone receptor (PR) signaling pathway - cell viability counter screen (AID 1346798); also: nearly all actives have a fitted effect of over 50% in size; also: potency is read from the fitted curve at half-maximal effect
How it was run: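 HEK293T PR-UAS-bla, 2% charcoal-stripped FBS; 4 hr pre-plate; cpd + R5020, 16 h 37C; LiveBLAzer read first; then CellTiter-Glo 30 min RT, luminescence.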

[3] = qHTS assay to identify small molecule agonists of the progesterone receptor (PR) signaling pathway - cell viability counter screen (AID 1346799; calls by dose curve; also: nearly all actives have a fitted effect of over 45% in size; also: potency is read from the fitted curve at half-maximal effect)
How it was run: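 Luminescence from CellTiter-Glo, added after the beta-lactamase FRET read in the same wells, gave cytotoxicity in PR-UAS-bla HEK293T cells treated with compounds for 16 hr at 37C.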

[4] = qHTS assay to identify small molecule antagonists of the TGF-beta/Smad signaling pathway - cell viability counter screen (AID 1346824); also: nearly all actives have a fitted effect of over 50% in size; also: potency is read from the fitted curve at half-maximal effect
How it was run: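 Cytotoxicity counter-screen run in the same wells as the beta-lactamase Smad reporter read: CellTiter-Glo luminescence after 30 min at room temperature. HEK 293T SBE-bla cells had 5 hr compound exposure at 37 C with TGF-beta1 (0.25 ng/mL stock).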

[5] = qHTS assay to identify small molecule agonists of the TGF-beta/Smad signaling pathway - cell viability counter screen (AID 1346829); also: nearly all actives have a fitted effect of over 45% in size; also: potency is read from the fitted curve at half-maximal effect
How it was run: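 HEK 293T SBE-bla line, 5 hr compound exposure at 37 C, multiplexed CellTiter-Glo viability read by luminescence.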

[6] = qHTS assay to identify small molecule agonists of the TGF-beta/Smad signaling pathway (AID 1346859; active = well fitted activation curve with a large enough effect in the signal ratio in the repeat runs, not every such curve was filed as active; the % refers to the signal ratio; also: series mostly up to about 77 µM)
How it was run: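 SBE-bla HEK 293T, 4,000 cells/well, plated o/n; cpd in DMSO, 5 hr, 37 C/5% CO2; B/G FRET substrate 2 hr RT; ex 405, em 460/530 nm.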

[7] = target: Thyrotropin-releasing hormone receptor (Homo sapiens) (UniProt P34981); assay: qHTS assay to identify small molecule agonists of the thyrotropin-releasing hormone receptor (TRHR) signaling pathway (AID 1346891; calls by dose curve; also: series mostly up to about 58 µM)
Chain of Thyrotropin-releasing hormone receptor (Homo sapiens) (P34981 whole entry, looked up): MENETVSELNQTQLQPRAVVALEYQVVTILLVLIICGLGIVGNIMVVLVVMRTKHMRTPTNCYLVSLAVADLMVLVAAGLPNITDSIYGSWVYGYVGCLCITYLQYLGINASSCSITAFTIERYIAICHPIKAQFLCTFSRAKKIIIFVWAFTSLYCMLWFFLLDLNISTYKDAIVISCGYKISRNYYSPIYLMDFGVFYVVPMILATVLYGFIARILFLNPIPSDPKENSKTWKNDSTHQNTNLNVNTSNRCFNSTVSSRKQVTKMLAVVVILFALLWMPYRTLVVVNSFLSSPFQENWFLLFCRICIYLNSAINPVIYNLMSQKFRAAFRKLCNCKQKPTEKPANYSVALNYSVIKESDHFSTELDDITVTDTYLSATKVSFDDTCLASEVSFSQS
How it was run: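 Intracellular calcium rise, read as fluorescence every second for 3 min, served as the agonist signal in dye-loaded HEK293 cells expressing TRHR; each compound ran at 15 concentrations in triplicate.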

[8] = Human pregnane X receptor (PXR) small molecule agonists, qHTS cell viability counter screen (AID 1346977); also: nearly all actives have a fitted effect of over 50% in size; also: potency is read from the fitted curve at half-maximal effect
How it was run: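 PXR-Luc HepG2, 2,000 cells/well, 5% charcoal-stripped FBS; 5hr settle; cpd 24hr, 37C/5% CO2; CellTiter-Fluor at 23hr, read 1hr later (fluorescence).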

[9] = target: Progesterone receptor (Homo sapiens) (UniProt P06401); assay: qHTS assay to identify small molecule agonists of the progesterone receptor (PR) signaling pathway (AID 1346784; calls by dose curve; also: nearly all actives have a fitted effect of over 30% in size; also: potency is read from the fitted curve at half-maximal effect)
How it was run: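 Beta-lactamase reporter read-out: after 16 hr compound treatment at 37C and a further 2 hr at room temperature with LiveBLAzer B/G FRET substrate, fluorescence was measured in PR-UAS-bla HEK 293T cells grown in 2% charcoal-stripped serum.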

[10] = target: Thyrotropin-releasing hormone receptor (Homo sapiens) (UniProt P34981); assay: qHTS assay to identify small molecule antagonists of the thyrotropin-releasing hormone receptor (TRHR) signaling pathway (AID 1346877; active = well fitted inhibition curve with a large enough effect in the repeat runs, not every such curve was filed as active; also: series mostly up to about 51 µM)
How it was run: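 TRHR-expressing HEK293 cells were seeded, cultured 18 h at 37 °C, then loaded with calcium dye for 2 h. Compounds were pre-incubated 5 min at room temperature before 1 nM TRH (final) was added, and kinetic fluorescence was recorded for 3 min.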

Compound	Potency [1]	Potency [2]	Potency [3]	Potency [4]	Potency [5]	outcome [6]	Potency [7]	Potency [8]	Potency [9]	Potency [10]
Cc1ccccc1[N+](=O)[O-]	inactive	inactive	inactive	inactive	inactive	inactive	inactive	inactive	–	–
Clc1nc(Cl)nc(Cl)n1	inactive	inactive	inactive	inactive	–	inactive	inactive	inactive	inactive	–
CC(C)Oc1cc(-n2nc(C(C)(C)C)oc2=O)c(Cl)cc1Cl	24 µM (active) and 24.3 µM (active)	inactive	inactive	inactive	inactive	inactive	inactive	–	–	inactive
CCC(CC)Nc1c([N+](=O)[O-])cc(C)c(C)c1[N+](=O)[O-]	–	inactive	inactive	inactive	inactive	inactive	inactive	inactive	inactive	–
CN(C)c1ccc(C(=O)c2ccc(N(C)C)cc2)cc1	27.3 µM (active)	–	inactive	inactive	–	inactive	inactive	54.5 µM (active)	inactive	inactive
C#CCOS(=O)OC1CCCCC1Oc1ccc(C(C)(C)C)cc1 (configuration not stated)	–	inactive	–	inactive	inactive	inactive	inactive	7.08 µM (active) and 7.7 µM (active)	inactive	inactive
CCC(C)c1ccc(O)cc1 (configuration not stated)	inactive	inactive	inactive	inactive	inactive	inactive	inactive	inactive	–	inactive
CC(C)(OOC(C)(C)c1ccccc1)c1ccccc1	–	inactive	inactive	inactive	inactive	inactive	inactive	inactive	inactive	–
Nc1ccc(Cl)c(Cl)c1	–	inactive	inactive	inactive	inactive	inactive	inactive	inactive	inactive	–
Nc1ccc(Cl)cc1N	–	inactive	inactive	inactive	–	–	inactive	inactive	inactive	inactive
Oc1cc(Cl)c(Cl)cc1Cl	60.6 µM (active) and inactive and 54.5 µM (active)	inactive	–	inactive	inactive	inactive	inactive	inactive	inactive	–
C[C@]12CCC(=O)C(O)=C1CC[C@@H]1[C@@H]2CC[C@]2(C)C(=O)CC[C@@H]12	–	–	inactive	inactive	inactive	inactive	–	inactive	inactive	–
CCC(C)(c1ccc(O)cc1)c1ccc(O)cc1	4.32 µM (active)	–	–	inactive	inactive	inactive	inactive	inactive	inactive	–
CCN(CC)C(=O)SCc1ccc(Cl)cc1	25.1 µM (active) and 27.3 µM (active)	inactive	inactive	inactive	–	inactive	inactive	inactive	inactive	inactive
CCCCCc1cc(O)cc(O)c1	68.9 µM (active) and 21.7 µM (active)	–	–	inactive	inactive	inactive	inactive	inactive	inactive	inactive
CCOc1cc(Oc2ccc(C(F)(F)F)cc2Cl)ccc1[N+](=O)[O-]	15.5 µM (active) and 13.7 µM (active)	inactive	–	inactive	inactive	inactive	inactive	inactive	inactive	inactive
O=P(O)(O)CCCl	inactive	inactive	inactive	inactive	–	inactive	inactive	inactive	inactive	–
Cc1ccc2c(c1N)C(=O)c1ccccc1C2=O	–	inactive	inactive	inactive	inactive	inactive	inactive	19.1 µM (active) and 27.3 µM (active)	inactive	inactive
C[C@]12CCC(=O)C[C@@H]1CC[C@@H]1[C@@H]2CC[C@]2(C)[C@@H](O)CC[C@@H]12	–	–	48 µM (active)	inactive	inactive	inactive	–	inactive	3.03 µM (active) and 1.94 µM (active)	–
CCOCN(C(=O)CCl)c1c(C)cccc1CC	–	inactive	inactive	inactive	–	–	inactive	–	inactive	inactive
NCc1cccnc1	inactive	inactive	inactive	inactive	inactive	inactive	inactive	inactive	–	inactive

Compound	Potency [1]	Potency [2]	Potency [3]	Potency [4]	Potency [5]	outcome [6]	Potency [7]	Potency [8]	Potency [9]	Potency [10]
CCCCCCCCC(=O)NCc1ccc(O)c(OC)c1	48.6 µM (active)	–	–	inactive	–	inactive	–	inactive	inactive	–
CC(C)c1ccc(CO)cc1	inactive	inactive	inactive	inactive	–	inactive	–	inactive	inactive	–
COP(=S)(OC)Oc1cc(Cl)c(Cl)cc1Cl	inactive	inactive	inactive	inactive	–	inactive	inactive	inactive	inactive	–
CCOC(=O)C(C)OC(=O)c1cc(Oc2ccc(C(F)(F)F)cc2Cl)ccc1[N+](=O)[O-] (configuration not stated)	30.5 µM (active)	–	–	inactive	inactive	inactive	inactive	inactive	inactive	inactive
S=C1NCCN1	inactive	inactive	inactive	inactive	–	inactive	inactive	inactive	inactive	–
C=C(C)[C@H]1Cc2c(ccc3c2O[C@@H]2COc4cc(OC)c(OC)cc4[C@@H]2C3=O)O1	19.6 µM (active) and 9.69 µM (active) and 11.9 µM (active)	–	–	–	–	inactive	inactive	112 nM (active) and 2.17 µM (active) and 298 nM (active)	inactive	inactive
Cc1ccc(OP(=O)(Oc2ccc(C)cc2)Oc2ccc(C)cc2)cc1	15.4 µM (active)	–	inactive	inactive	–	inactive	inactive	inactive	inactive	inactive
Oc1cc(Cl)ccc1Oc1ccc(Cl)cc1Cl	13.3 µM (active)	31.4 µM (active)	31.4 µM (active) and inactive	inactive	–	inactive	–	31.4 µM (active) and 29.8 µM (active)	–	–
COP(=O)(OC)OC	inactive	inactive	inactive	inactive	–	inactive	inactive	44.7 µM (active) and inactive	–	–
CCCCNC(=O)n1c(NC(=O)OC)nc2ccccc21	–	–	inactive	inactive	inactive	inactive	inactive	inactive	–	–
CCCCCCCCOC(=O)c1ccccc1C(=O)OCCCCCCCC	inactive	inactive	inactive	inactive	–	inactive	inactive	inactive	–	–
O=C(CCl)c1ccccc1	inactive	inactive	inactive	inactive	inactive	inactive	–	inactive	–	–
COP(=S)(OC)Oc1ccc([N+](=O)[O-])cc1	inactive and 24.3 µM (active)	inactive	inactive	inactive	–	inactive	inactive	inactive	–	inactive
O=[N+]([O-])c1ccc(O)c([N+](=O)[O-])c1	inactive	–	–	inactive	inactive	inactive	inactive	24.4 µM (active) and 54.5 µM (active)	–	inactive
Cc1ccc(N)c(N)c1	–	–	inactive	inactive	inactive	inactive	–	inactive	–	–
CCCCC(CC)COC(=O)Cl (configuration not stated)	–	inactive	inactive	inactive	inactive	inactive	inactive	inactive	–	inactive
O=P(Oc1ccccc1)(Oc1ccccc1)Oc1ccccc1	–	inactive	inactive	inactive	inactive	inactive	inactive	inactive	–	–
CCc1cccc(CC)c1N(COC)C(=O)CCl	–	inactive	–	inactive	inactive	inactive	inactive	39.8 µM (active) and inactive	–	inactive
CCCCCCOC(=O)c1ccccc1C(=O)OCCCCCC	–	inactive	inactive	inactive	inactive	inactive	inactive	inactive	–	inactive
Nc1ccc(-c2ccccc2)cc1	1.99 µM (active)	inactive	inactive	inactive	–	inactive	inactive	inactive	–	inactive
Nc1cccnc1	inactive	inactive	inactive	inactive	–	inactive	inactive	inactive	–	–

Compound	Potency [1]	Potency [2]	Potency [3]	Potency [4]	Potency [5]	outcome [6]	Potency [7]	Potency [8]	Potency [9]	Potency [10]
ClC1C(Cl)C(Cl)C(Cl)C(Cl)C1Cl (configuration not stated)	inactive	inactive	inactive	inactive	–	inactive	inactive	inactive	–	–
c1ccc(NNc2ccccc2)cc1	inactive	inactive	inactive	inactive	–	inactive	inactive	inactive	–	–
O=C(O)C(F)(F)C(F)(F)C(F)(F)C(F)(F)C(F)(F)C(F)(F)C(F)(F)F	inactive	inactive	–	inactive	inactive	inactive	inactive	inactive	–	–
Nc1c(Cl)cc([N+](=O)[O-])cc1Cl	30.6 µM (active)	inactive	–	inactive	inactive	inactive	inactive	inactive	–	–
CCOC(=S)S	–	4.86 µM (active)	4.86 µM (active)	inactive	–	inactive	–	inactive	–	–
Oc1c(Cl)c(Cl)c(Cl)c(Cl)c1Cl	59.9 µM (active) and 48.6 µM (active)	inactive	–	inactive	inactive	inactive	inactive	–	–	–
O=S(=O)(Oc1ccc(Cl)cc1)c1ccc(Cl)cc1	17.5 µM (active) and 17.2 µM (active)	inactive	inactive	inactive	–	inactive	inactive	inactive	–	–
NNC(=S)NN	62.8 µM (active) and 54.5 µM (active)	inactive	inactive	inactive	–	inactive	inactive	inactive	–	inactive
CC1(C)C(C=C(Cl)Cl)C1C(=O)OC(C#N)c1cccc(Oc2ccccc2)c1 (configuration not stated)	–	inactive	inactive	inactive	–	inactive	inactive	inactive	–	–
Nc1ccc(-c2ccc(N)c(N)c2)cc1N	48.4 µM (active) and 24.3 µM (active)	inactive	inactive	inactive	–	inactive	–	inactive	–	–
c1cc(OCC2CO2)ccc1Cc1ccc(OCC2CO2)cc1 (configuration not stated)	–	–	–	inactive	–	inactive	inactive	–	–	inactive
c1nc[nH]n1	inactive	inactive	inactive	inactive	inactive	inactive	–	inactive	–	–
CCCCN(CC)c1c([N+](=O)[O-])cc(C(F)(F)F)cc1[N+](=O)[O-]	inactive	inactive	inactive	inactive	–	inactive	inactive	inactive	–	inactive
O=c1oc2ccccc2c(O)c1C(CC(O)c1ccc(-c2ccc(Br)cc2)cc1)c1ccccc1 (configuration not stated)	–	–	–	inactive	inactive	–	inactive	inactive	–	inactive
O=C(NC(=O)c1c(F)cccc1F)Nc1ccc(Cl)cc1	inactive	inactive	inactive	inactive	inactive	inactive	–	inactive	–	–
N#CCCCl	inactive	inactive	inactive	inactive	inactive	inactive	–	inactive	–	–
O=C(Nc1ccc(Br)cc1)c1cc(Br)cc(Br)c1O	–	12.1 µM (active) and 21.7 µM (active)	inactive	30.8 µM (active) and 21.9 µM (active) and 19 µM (active)	24.5 µM (active) and 43.6 µM (active) and 23.9 µM (active)	–	inactive	6.31 µM (active) and 8.63 µM (active) and 10.6 µM (active)	–	inactive
Cc1cccc(N)c1N	–	inactive	inactive	inactive	–	inactive	inactive	inactive	–	inactive
C=CCc1ccc2c(c1)OCO2	inactive	inactive	inactive	inactive	–	inactive	–	inactive	–	–
